Measurements published in ChEMBL document CHEMBL1157539, “Thousands of chemical starting points for antimalarial lead identification” (Nature, 2010).

Tests used:
Type in all cases: functional
[1] = system: Plasmodium falciparum; test: GSK_TCMDC: Inhibition of Plasmodium falciparum 3D7 in whole red blood cells, using parasite LDH activity as an index of growth. Test compounds present at 2uM
[2] = system: Plasmodium falciparum; test: GSK_TCMDC: Inhibition of Plasmodium falciparum Dd2 in whole red blood cells, using parasite LDH activity as an index of growth. Test compounds present at 2uM
[3] = system: HepG2; test: GSK_TCMDC: Percent inhibition of human HepG2 cell line. Test compounds present at 10uM.

SMILES	Inhibition [1]	Inhibition [2]	Inhibition [3]
COc1ccc(-c2ccc(NC(=O)c3cccc(C#N)c3)cc2)cc1CN(C)C.O=C(O)C(F)(F)F	100%	10%	11%
COc1cc(Cc2cnc(N)nc2N)cc(OCCNC(=O)OCc2ccccc2)c1OC	93%	0%	6%
CC(=O)CC(=O)N1CCN(c2ccccc2)CC1	85%	0%	54%
O=C(Nc1nc(-c2ccccn2)cs1)c1ccccc1COc1ccccc1	83%	42%	34%
Cc1cc(N(C)C)nc(Nc2ccc(NC(=O)CCc3ccccc3)cc2)n1	100%	84%	20%
CCOC(=O)c1c(C)n(-c2ccc(Cl)cc2)c2ccc(OC(=O)C=Cc3ccccc3)cc12	99%	92%	3%
CCOc1ccc(C(C)NC(=O)c2cc(Cl)ccc2OC)cc1OCC (stereo unspecified)	100%	99%	0%
COc1ccc2nc3ccccc3c(NCCN3CCN(C)CC3)c2c1	81%	10%	11%
Cc1cc(C)cc(N2C(N)=NC(N)=NC2(C)C)c1.Cl	93%	6%	58%
O=C(O)C(F)(F)F.O=c1[nH]ccc2nc(N[C@@H]3CCCNC3)nc(Nc3ccc(S(=O)(=O)N4CCOCC4)cc3)c12	96%	99%	13%
O=CO.c1ccc(-c2ccc(CNCCCNc3nc4ccccc4[nH]3)cc2)cc1	95%	0%	20%
O=C(Cn1c(CCc2cccc(F)c2F)cc(=O)c2ccccc21)N(CCN1CCCCC1)Cc1ccc(-c2ccc(C(F)(F)F)cc2)cc1.O=C(O)C(O)C(O)C(=O)O	100%	59%	9%
